From PubChem BioAssay (NCI)
This is part of a sample that, as a whole, favours compounds with a hit. Of some 79,000 tested, about 15% had one in any assay. The source made the active and inactive calls. Rule as the data show it: active = growth inhibition above about 70%; inactive = the rest.

Legend:
[1] = NCI Yeast Anticancer Drug Screen. Data for the rad50 strain (AID 155);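 also: 0% = growth of vehicle-only cultures of the same strain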; conditions: S. cerevisiae rad50 strain growth inhibition; at 50.0 µM; hits give high values
Procedure, shortened: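 Vehicle-treated cultures provide the reference for the growth inhibition reported for compound-exposed, repair-deficient yeast.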

[2] = NCI Yeast Anticancer Drug Screen. Data for the mec2-1 strain (AID 157); conditions: S. cerevisiae mec2-1 strain, at 50.0 µM, hits give high values
Procedure, shortened: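 Using mec2-1 yeast: add compound, measure growth, express inhibition versus vehicle-treated cultures.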

[3] = NCI Yeast Anticancer Drug Screen. Data for the sgs1 mgt1 strain (AID 161);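 also: 0% = growth of cultures given vehicle only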; conditions: S. cerevisiae sgs1 mgt1 strain, at 50.0 µM, hits give high values
Procedure, shortened: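 Percent growth inhibition was derived by comparing compound-exposed mutant yeast with vehicle-exposed cultures. The strain carries alterations in DNA damage repair.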

[4] = NCI Yeast Anticancer Drug Screen. Data for the cln2 rad14 strain (AID 165);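 also: 0% = growth equal to vehicle treated cultures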; conditions: S. cerevisiae cln2 rad14 strain, at 50.0 µM, hits give high values
Procedure, shortened: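 Yeast strain cln2 rad14, bearing defects in cell cycle control and DNA repair, serves as the test system; values reflect growth inhibition compared with vehicle.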

[5] = NCI Yeast Anticancer Drug Screen. Data for the bub3 strain (AID 167); conditions: S. cerevisiae bub3 mutant strain, at 50.0 µM, hits give high values
Procedure, shortened: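 Mutant yeast screening strain plus compound; vehicle-treated cultures serve as the 0% inhibition reference.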

[6] = NCI Yeast Anticancer Drug Screen. Data for the mlh1 rad18 strain (AID 175); conditions: S. cerevisiae mlh1 rad18 strain growth inhibition; at 50.0 µM; hits give high values
Procedure, shortened: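 Steps: expose repair-defective yeast to compound; measure growth; express inhibition against vehicle-treated controls.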

Measured: growth inhibition

C/C(=N/N)c1sc(-c2nc(C)c(/C(C)=N\N)s2)nc1C
inactive: [1] 32.9% | [2] -31.1% | [3] -26.9% | [4] -16% | [5] -18.1% | [6] -11.3%

[CH2+][B-]1(C)n2cc(Br)c[n+]2[B-](C)(C)[n+]2cc(Br)cn21
inactive: [1] 16.2% | [2] 16.8% | [3] 8.05% | [4] 9.8% | [5] 7.1% | [6] 22.6%

N[n+]1ccccc1
inactive: [1] -9.45% | [2] -6.85% | [3] -9.1% | [4] -37.4% | [5] -4.65% | [6] -2.6%

c1ccc(CN2CCc3ncnc(Nc4ccccc4)c3C2)cc1
inactive: [1] -13.4% | [2] 1.25% | [3] 5.5% | [4] -16.8% | [5] 4.75% | [6] -5.05%

O=CC12c3ccccc3C(c3ccccc31)C1C(=O)NC(=O)C12 (stereo unspecified)
inactive: [1] 1.65% | [2] -1.05% | [3] 7.6% | [4] 31.1% | [5] -18.3% | [6] 6.65%

O=C(Oc1ccc([N+](=O)[O-])cc1)C1CCCN1C(=O)OCc1ccccc1 (stereo unspecified)
inactive: [1] -6.55% | [2] -13.7% | [3] 7.55% | [4] 8.5% | [5] 7.2% | [6] 0.15%

CSc1nc(N)cc(Cl)n1
inactive: [1] 7.75% | [2] -25.5% | [3] -12.4% | [4] 5.85% | [5] -1.9% | [6] -9.7%

COC(=O)C1(C(=O)OC)O[C@@H](c2ccccc2)[C@H]2C(=O)N(C)C(=O)[C@H]21
inactive: [1] 7.05% | [2] 0.9% | [3] 7.45% | [4] 8.8% | [5] -1.1% | [6] 13.8%

COCCNc1cncc(C(N)=O)c1
inactive: [1] 15% | [2] 6.9% | [3] 9.15% | [4] -19.2% | [5] 2.45% | [6] 10.9%

CC(O)C(O)C(O)C(O)C=O (stereo unspecified)
inactive: [1] -13.2% | [2] -11.8% | [3] 3.8% | [4] 14.1% | [5] 7% | [6] -10.2%

C=CCN(CC=C)C(=O)Nc1cccc2c(NC(=O)N(CC=C)CC=C)cccc12
inactive: [1] -24% | [2] -23.6% | [3] -17.5% | [4] 4.5% | [5] -21.8% | [6] -23.4%

CCOC(=O)C12CCCCC1=CC1(CC2)SCCS1 (stereo unspecified)
inactive: [1] -0.45% | [2] -9.95% | [3] -30.5% | [4] -1.35% | [5] 4.55% | [6] -15.6%

COC1CC(NC(=O)C(F)(F)F)C(O)C(CNC(=O)C(F)(F)F)O1 (stereo unspecified)
inactive: [1] -32.5% | [2] 17.2% | [3] -3.55% | [4] -14% | [5] 16.1% | [6] 19.4%

Cc1[nH]c(=O)[nH]c(=O)c1/C=C/C(=O)NC(CO)CSC(C)C (stereo unspecified)
inactive: [1] -2% | [2] 27.1% | [3] -7.75% | [4] -3.9% | [5] 8.4% | [6] 9.55%

CC(=O)Nc1ccc2nc(/C=C/c3ccc(N(C)C)cc3)c(=O)oc2c1
inactive: [1] 38.5% | [2] 18.6% | [3] 25.5% | [4] 16.7% | [5] 20.1% | [6] 29.9%

COC(=O)CCc1cc(=O)oc2ccc3cc(CC(=O)OC)oc3c12
inactive: [1] 5.75% | [2] -7.65% | [3] 4.7% | [4] -6.1% | [5] -7.2% | [6] 2.15%

CC[N+](CC)(CCO)CCCCCCCCCC[N+](CC)(CC)CCO
inactive: [1] 29.6% | [2] -4.15% | [3] 10.6% | [4] -15.3% | [5] -1.15% | [6] 9.2%

COc1ccc(C=Nc2ccc(Cl)cc2)cc1
inactive: [1] -11.5% | [2] -25.2% | [3] 4.45% | [4] -18.7% | [5] 2.55% | [6] 3.55%

Cc1c2ccccc2c(C)n2c1nc1cc3ccccc3cc12
inactive: [1] 9.8% | [2] 11.9% | [3] 11.8% | [4] 8.55% | [5] 4.65% | [6] 28.6%

CC(C)(C)c1ccc(OCCOCCOc2ccc(C(C)(C)C)cc2S(N)(=O)=O)c(S(N)(=O)=O)c1
inactive: [1] 0.35% | [2] -23.3% | [3] -19.8% | [4] 9.7% | [5] -3.5% | [6] -6.35%

CC1(C)/C(=C\C(=O)O)C2CCC1C2 (stereo unspecified)
inactive: [1] 11.4% | [2] 8.3% | [3] 7.5% | [4] -10.8% | [5] -9.1% | [6] 8.75%

CCCCNC(=O)NCCCC
inactive: [1] 5.85% | [2] 3.6% | [3] -5.75% | [4] -4.5% | [5] -2.65% | [6] -0.15%

COc1ccccc1/C=C1\CCC(CCN2CCOCC2)C1=O (stereo unspecified)
inactive: [1] 44.4% | [2] 37.7% | [3] 52.5% | [4] 58.6% | [5] 39.9% | [6] 41.5%

COc1ccc(CSC(=S)Nc2ccc(C)c(Cl)c2)cc1
inactive: [1] 26% | [2] 18.2% | [3] 18.6% | [4] 10.1% | [5] -3.35% | [6] 17.2%

O=COCCO
inactive: [1] -12.6% | [2] -5.6% | [3] 7.6% | [4] -9.85% | [5] 1.75% | [6] -9.1%

O=[N+]([O-])c1ccccc1N=C=S
inactive: [1] 9.5% | [2] -10.3% | [3] -4.05% | [4] -36% | [5] -9.85% | [6] -17.7%

Cc1cccc(-n2c(-c3ccccc3)cs/c2=N\N=C2/CSC(=O)N2Cc2ccccc2)c1
inactive: [1] -2.95% | [2] -21.9% | [3] 22.8% | [4] -41.8% | [5] 2.45% | [6] -27.8%

CC(C)(C)C(Br)CC(N)=O (stereo unspecified)
inactive: [1] 22.1% | [2] 1.55% | [3] 2% | [4] 4.3% | [5] -6.95% | [6] -6.85%

Cc1cc(Cl)ccc1C1OC(=O)c2c1ccc1ccccc21 (stereo unspecified)
inactive: [1] 16.9% | [2] 6.8% | [3] -6.25% | [4] 15.6% | [5] 7.5% | [6] 13.8%

O=C(O)Cc1n[nH]c(=O)c2ccccc12
inactive: [1] -21.1% | [2] -5.2% | [3] -0.45% | [4] -2.75% | [5] -25.9% | [6] -7.7%

CCOC(=O)c1cnc(SC)nc1Nc1ccc(Cl)cc1
inactive: [1] -13.8% | [2] -9.4% | [3] -6.55% | [4] -8.65% | [5] 0.55% | [6] -31.2%

O=C1c2cccnc2-c2nccc3c2c1nc1ccccc13
active: [1] 90.3% | [2] 92.8% | [3] 91% | [4] 91.4% | [5] 91.5% | [6] 90.7%

CCCCCCCC(N)C(=O)O (stereo unspecified)
inactive: [1] 0% | [2] -2.55% | [3] 2.25% | [4] -26.2% | [5] -10.1% | [6] -12.9%

Fc1ccc(-c2nc3ccccc3[nH]2)cc1
inactive: [1] -9.6% | [2] 23.9% | [3] -1.2% | [4] -8.4% | [5] -4.4% | [6] -7.05%

Cc1cc2nc3c(=O)[nH]c(=O)nc-3n(CCO)c2cc1C
inactive: [1] -0.5% | [2] 1.5% | [3] 8.6% | [4] -39.4% | [5] 6.15% | [6] -9.95%

CC(=O)NC1=C(N2CCC2C)C(=O)c2ccccc2C1=O (stereo unspecified)
inactive: [1] -2.4% | [2] 0.8% | [3] 6.15% | [4] -4.4% | [5] -43.9% | [6] -11.4%

CC(=O)Nc1cc(F)c(NC(C)=O)c(F)c1
inactive: [1] -2.05% | [2] -1.95% | [3] -18.9% | [4] -15.2% | [5] -9.05% | [6] -10.3%

O=C1NCCCCCC1S(=O)c1ccccc1 (stereo unspecified)
inactive: [1] -7.8% | [2] -10.2% | [3] -8.5% | [4] 28.6% | [5] -11.8% | [6] -11.8%

CC(=O)[CH-]C(=O)c1ccccc1.CC(=O)[CH-]C(=O)c1ccccc1.CC[C@H](CCC(C)[C@H]1CCC2[C@@H]3CC=C4C[C@@H]([O-])CC[C@]4(C)C3CC[C@@]21C)C(C)C.CC[C@H](CCC(C)[C@H]1CCC2[C@@H]3CC=C4C[C@@H]([O-])CC[C@]4(C)C3CC[C@@]21C)C(C)C.Cl.[Ti+4] (stereo partly specified)
inactive: [1] 19% | [2] 3.9% | [3] 23.2% | [4] -11.2% | [5] 27.1% | [6] 5.05%

CC(=O)N1CCc2ccccc2C1C1NCCc2ccccc21 (stereo unspecified)
inactive: [1] 14.4% | [2] 8.95% | [3] 13.1% | [4] -0.15% | [5] 1.05% | [6] 5.9%

COc1cccc[n+]1C
inactive: [1] 10.2% | [2] 3.45% | [3] -2.15% | [4] 8.3% | [5] 5.4% | [6] 7.45%
